According to PubChem BioAssay (EPA / NIEHS):
“And” between values parts separate entries of the source, which are not always exact repeats. Equal entries are not always repeated. Results filed as inconclusive are left out. A structure can be active in one record and inactive in another. The source made the active and inactive calls. How the source made its calls, unless noted: active means hit-call score of the fitted dose curve at least 0.9, where 1 is the maximum; inactive means score below 0.9.

Legend:
[1] = CCTE_Shafer_MEA_acute_AB: CCTE's Alamar Blue Assay for Cytotoxicity in the Neural Acute Assay, Shafer Lab (AID 2284069; active means hit-call score of the fitted dose curve at least 0.9, where 1 is the maximum;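 further: active compounds lower the viability signal compared with DMSO wells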)
Summary of the method: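 Cytotoxicity endpoint for acute MEA exposures of primary rat cortical neurons on day 13 or 15. Resazurin reduction is read fluorescently at 544/590 nm, with DMSO as the negative-control baseline.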

[2] = CCTE_Shafer_MEA_acute_LDH: CCTE's Lactate Dehydrogenase Assay for Cytotoxicity in the Neural Acute Assay, Shafer Lab (AID 2284086; active means hit-call score of the fitted dose curve at least 0.9, where 1 is the maximum;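 further: active means LDH release rises above DMSO vehicle level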)
Summary of the method: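 Released lactate dehydrogenase, read at 490 nm, indicated cytotoxicity after acute 40-min compound treatment of rat cortical neuron networks grown on 48-well MEA plates.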

[3] = CCTE_Shafer_MEA_dev_LDH: CCTE's Lactate Dehydrogenase Assay for Cytotoxicity in the Neural Network Formation Assay, Shafer Lab (AID 2284068; active means hit-call score of the fitted dose curve at least 0.9, where 1 is the maximum;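 further: exposure for twelve days from plating with re-dosing on DIV 5 and 9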)
Summary of the method: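 Developing rat cortical networks on MEA plates are exposed to compound for 12 days from plating. LDH activity is measured spectrophotometrically, with DMSO as baseline.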

[4] = CCTE_Shafer_MEA_dev_AB: CCTE's Alamar Blue Assay for Cytotoxicity in the Neural Network Formation Assay, Shafer Lab (AID 2284083; active means hit-call score of the fitted dose curve at least 0.9, where 1 is the maximum;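 further: resazurin reduction fluorescence as viability of cultured neurons; twelve days of exposure from plating with re-dosing on DIV 5 and 9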)
Summary of the method: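 Cytotoxicity companion to the developmental MEA: primary rat cortical neurons, 12-day exposure starting day 0, compound refreshed DIV 5 and 9; resazurin fluorescence, fitted against DMSO vehicle.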

[5] = CCTE_Shafer_MEA_dev_mutual_information_norm: CCTE's Neural Network Formation Assay for Mutual Information Normalization, Shafer Lab (AID 2284091);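 on AC50: mutual information between electrodes summarised as area under curve across four recording days; potency is for a decrease in mutual information relative to DMSO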
Summary of the method: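 Rat cortical cultures, 48-well MEA, continuous exposure DIV 0–12 with full media/compound change DIV 5 and 9. Readout: inter-electrode mutual information, AxIS adaptive spike detection; AUC across DIV 5/7/9/12 recordings; DMSO baseline, negative fitting direction.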

[6] = CCTE_Shafer_MEA_dev_correlation_coefficient_mean: CCTE's Neural Network Formation Assay for Mean Correlation Coefficient, Shafer Lab (AID 2284093);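 on AC50: well mean pairwise spike train correlation integrated as AUC over recording days 5 to 12; potency fitted for loss of correlation relative to DMSO vehicle wells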
Summary of the method: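 Extracellular firing from rat cortical networks on 48-well MEAs, DMSO-referenced, negative fitting direction. Compound present from plating to DIV12; mean pairwise correlation per well integrated over DIV5–12 recordings by trapezoidal AUC.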

[7] = TAMU_PeakParms_SingleDonor1434_Chronotropy: Texas A&M University (TAMU) 1.5-hr Human Induced Pluripotent Stem Cell (iPSC)-derived Cardiomyocytes Calcium (Ca+2) Flux Assay for Cardiotoxicity: Chronotropy (changes in peak frequency) (AID 2284217); conditions: actives raise or lower the signal
Summary of the method: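 Using fluorescent Ca2+ flux, average beats per second are measured in human iPSC-derived cardiomyocytes treated 90 min (0.5% DMSO vehicle, 0.2–100 uM). Non-beating data points are removed; activity is modeled in both directions relative to DMSO controls.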

[8] = UKN2_HCS_IMR90_neural_migration: University of Konstanz (UKN) Leist Lab Neural Crest Cell Migration Assay in human induced IMR90 Pluripotent Stem Cells (UKN2) (AID 2284204); conditions: actives raise or lower the signal
Summary of the method: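 iPSC-derived IMR90 neural crest cells on PLO/laminin/fibronectin were seeded around silicone stoppers; after stopper removal, migration in N2-S medium with EGF and FGF ran 24 h before 24 h chemical exposure. Calcein-AM/Hoechst high-content imaging; bidirectional fit versus DMSO.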

[9] = IUF_NPC1b_proliferation_BrdU_72hr: Leibniz Research Institute for Environmental Medicine (IUF) 72-hour Neural Progenitor Cell Bromodeoxyuridine (BrdU) Proliferation Assay (NPC1b) (AID 2284207)
Summary of the method: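 hNPC spheres (primary, GW 16-19 fetal cortex), single sphere/well, EGF+FGF medium; 72 h compound, no renewal; BrdU pulse last 16 h; luminescent ELISA; activity vs DMSO baseline; growth-factor withdrawal as positive control.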

[10] = IUF_NPC1a_proliferation_area_72hr: Leibniz Research Institute for Environmental Medicine (IUF) 72-hour Neural Progenitor Cell Proliferation Area Assay (NPC1a) (AID 2284208)
Summary of the method: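 Single 0.25–0.35 mm human fetal neural progenitor spheres in proliferation medium with EGF and FGF, exposed 72 h from plating without renewal at 37C, pH 7.2-7.6. Sphere area growth measured by automated phase-contrast imaging, relative to DMSO.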

[11] = IUF_NPC1_viability_72hr: Viability Assessment at 72 hours in the Leibniz Research Institute for Environmental Medicine (IUF) Neural Progenitor Cell Proliferation Assay (NPC1) (AID 2284209)
Summary of the method: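 Each well receives one 0.3 mm progenitor sphere from fetal brain cortex; test chemical is added at plating and left three days. Viability comes from alamar blue fluorescence, multiplexed with LDH and BrdU readouts in the same well.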

[12] = CCTE_Mundy_HCI_Cortical_Synap_Neur_Matur_NeuriteSpotCountPerNeuriteLength: CCTE's Synaptogenesis and Neurite Maturation Assay in rat cortical cells for Neurite Spot Count per Neurite Length, Mundy Lab (AID 2284210)
Summary of the method: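 Rat primary cortical cultures, glia arrested with AraC at DIV 5, were dosed with media change at DIV 7 and fixed at DIV 12. Synaptophysin puncta per MAP2-labelled neurite length were quantified by high-content imaging versus DMSO.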

[13] = CCTE_Mundy_HCI_Cortical_Synap_Neur_Matur_BPCount: CCTE's Synaptogenesis and Neurite Maturation Assay in rat cortical cells for Branch Point Count, Mundy Lab (AID 2284211)
Summary of the method: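 Branch point number is quantified by automated imaging of fluorescently labelled neurites and synapses in rat primary cortical neurons exposed from DIV 7 to DIV 12. Activity is analysed relative to DMSO negative control.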

[14] = CCTE_Mundy_HCI_Cortical_NOG_NeuriteLength: CCTE's Neurite Outgrowth Assay in rat cortical cells for Neurite Length, Mundy Lab (AID 2284213);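 on AC50: neurites imaged about 48 to 50 h after chemical exposure began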
Summary of the method: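 Neurite length was read by high-content imaging of βIII-tubulin-labelled neurites in rat primary cortical cultures. Activity was fitted relative to DMSO.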

[15] = CCTE_Mundy_HCI_Cortical_Synap_Neur_Matur_NeuriteSpotCountPerNeuron: CCTE's Synaptogenesis and Neurite Maturation Assay in rat cortical cells for Neurite Spot Count per Neuron Count, Mundy Lab (AID 2284215)
Summary of the method: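 Rat primary cortical cultures given AraC at DIV 5, dosed from DIV 7 to DIV 12 with media change. Fixed, stained for MAP2, synaptophysin and Hoechst; neurite-associated synaptophysin puncta per neuron quantified by high-content imaging versus DMSO.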

[16] = UKN4_HCS_LUHMES_neurite_outgrowth: University of Konstanz (UKN) Leist Lab Neurite Outgrowth Assay in human LUHMES cells (UKN4) (AID 2284206); conditions: actives raise or lower the signal
Summary of the method: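 2-day-differentiated LUHMES, 24 h cpd exposure, live calcein-AM + H-33342 stain, HCS fluorescence imaging of neurite area; DMSO = baseline, bidirectional fit.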

[17] = CCTE_Mundy_HCI_Cortical_NOG_NeuriteCount: CCTE's Neurite Outgrowth Assay in rat cortical cells for Neurite Count, Mundy Lab (AID 2284212);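 further: cells fixed about two days after chemical exposure began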
Summary of the method: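 Neurite number per cell from high-content imaging of betaIII-tubulin immunostaining, with Hoechst nuclear counterstain.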

[18] = CCTE_Mundy_HCI_hN2_NOG_NeuriteCount: CCTE's Neurite Outgrowth Assay in human hN2 cells for Neurite Count, Mundy Lab (AID 2284219; active means hit-call score of the fitted dose curve at least 0.9, where 1 is the maximum)
Summary of the method: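 In this morphology assay, hNP1-derived neurons received test chemical 2 h post-plating and were fixed two days later in warm paraformaldehyde/sucrose containing Hoechst 33342. Neurites, labelled by rabbit anti-βIII-tubulin (1:800) and Alexa Fluor-488 (1:500), were counted automatically.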

Measured: AC50

O=C(O)c1nc(Cl)ccc1Cl
inactive: [1] | [2]

CCCCNC(=O)OCC#CI
inactive: [1] | [2] | [7]
active: [3] 3.84 µM and 1.13 µM | [4] 3.1 µM and 1.55 µM | [5] 1.81 µM and 1.09 µM | [6] 3.8 µM and 1.05 µM

CCOc1cc(Oc2ccc(C(F)(F)F)cc2Cl)ccc1[N+](=O)[O-]
active: [3] 17.7 µM | [4] 30 µM | [5] 4490 nM | [6] 6.5 µM | [12] 14.3 µM | [13] 14.8 µM | [14] 50 µM | [15] 11.6 µM
inactive: [8] | [9] | [10] | [11]

C=CCC1=C(C)C(OC(=O)C2C(C=C(C)C)C2(C)C)CC1=O (stereo unspecified)
inactive: [1] | [4] | [2] | [5] | [6] | [12] | [13] | [17] | [14] | [15]
active: [3] 23.6 µM | [4] 22.8 µM | [5] 917 nM | [6] 4.1 µM | [16] 9.08 µM

CC(C)(C)c1ccc(CSc2cnn(C(C)(C)C)c(=O)c2Cl)cc1
active: [3] 0.00284 µM | [4] 0.0115 µM | [5] 1.53 nM | [6] 0.00177 µM | [9] 0.0138 µM | [10] 0.0126 µM | [12] 0.000994 µM | [13] 0.000559 µM | [17] 0.00768 µM | [14] 0.00479 µM | [15] 0.000469 µM
inactive: [2] | [8] | [11]

N#CC(CCc1ccc(Cl)cc1)(Cn1cncn1)c1ccccc1 (stereo unspecified)
inactive: [1] | [2]

Cc1ccc(-c2c(Cl)nc(C#N)n2S(=O)(=O)N(C)C)cc1
inactive: [1] | [2] | [8]
active: [3] 30.3 µM | [4] 50 µM | [5] 15200 nM | [6] 27.9 µM | [9] 74.2 µM | [10] 74.1 µM | [11] 83 µM | [12] 73.3 µM | [13] 71.1 µM | [17] 72.9 µM | [14] 85.3 µM | [15] 70.3 µM

CN(C)C(=S)SSC(=S)N(C)C
active: [3] 0.00506 µM | [4] 0.012 µM | [5] 6.69 nM | [6] 0.00907 µM | [8] 1.72 µM | [9] 50.1 µM | [10] 67.2 µM | [11] 74.6 µM | [12] 0.0765 µM | [13] 0.0767 µM | [17] 0.0733 µM | [14] 0.0588 µM | [15] 0.0745 µM

CO/C=C(/C(=O)OC)c1ccccc1Oc1cc(Oc2ccccc2C#N)ncn1
inactive: [1] | [2] | [8] | [9] | [11]
active: [3] 507 nM and 1.41 µM | [4] 1.73 µM and 2.19 µM | [5] 1.11 µM and 985 nM | [6] 1.57 µM and 574 nM | [10] 60.2 µM | [12] 5.11 µM | [13] 3.25 µM | [17] 2.73 µM | [14] 2.58 µM | [15] 2.75 µM

CNC(=O)ON=CC(C)(C)SC
not listed: [2] | [8] | [16]
inactive: all other assays above

CCOP(=S)(OCC)SCn1c(=O)oc2cc(Cl)ccc21
inactive: [1] | [2]

COP(N)(=O)SC (stereo unspecified)
active: [13] 0.0258 µM
inactive: [3] | [4] | [2] | [5] | [6] | [9] | [10] | [11] | [12] | [13] | [17] | [14] | [15] | [18]

COP(=S)(OC)Oc1nc(Cl)c(Cl)cc1Cl
active: [13] 24.8 µM | [17] 25.9 µM | [14] 23.1 µM | [15] 20.7 µM
inactive: [3] | [4] | [2] | [5] | [6] | [9] | [10] | [11]

CC1COC(Cn2cncn2)(c2ccc(Oc3ccc(Cl)cc3)cc2Cl)O1 (stereo unspecified)
inactive: [1] | [2]
